High-throughput results: PubChem, National Center for Advancing Translational Sciences (NCATS)
The list is not random: actives were taken first. Their share in the collection is about 2.8%.
KDM5B inh: blocks human KDM5B histone demethylase activity. KDM5B demethylase, FDH-coupled NADH fluorescence (FDH is formaldehyde dehydrogenase). Potency, µM (highest dose often 57.7 µM), actives largely listed as inhibitors. 220,000 tested, 2.6% active; note: potency is the fitted concentration of half-maximal effect; 0% is about no effect; nearly all actives have a fitted effect of over 70% in size
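Compound dilutions met 200 nM (final) KDM5BΔAP for 10 min at room temperature before substrate addition. The substrate mix held 12.5 µM H3K4me3 with cofactors 25 µM α-ketoglutarate and 50 µM Fe²⁺. NADH signal gain over 30 min defined activity.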
SNCA viab count: cell viability loss counter-screen | HEK-293-SNCA-luc viability, GF-AFC fluorescence, 24 h | Potency, µM (titrated, usually from 57.1 µM), for the others: at the top dose activity change, negative = cytotoxicity, usual class: cytotoxic | 150,000 tested, 0.12% active | AID 1671193;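 note: potency is the fitted concentration of half-maximal effect; 0% = DMSO-treated cells and -100% = medium-only wells without cells; nearly all actives have a fitted effect of over 30% in size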
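HEK-293-SNCA-luc cells (1500/well) plated 24 h, then exposed 24 h to a dilution series; GF-AFC added 30 min at 37C, fluorescence 405/540 nm; normalised to medium-only and DMSO wells, Hill fit.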
SNCA expr inhib: SNCA gene expression inhibition; 140,000 tested, 0.17% active; Potency, µM (highest dose often 57.2 µM), inactives show top-dose activity change, negative = inhibition, usual class: inhibitors; HEK-293 SNCA-luciferase knock-in, luminescence, 24 h; AID 1671194;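 note: potency is the fitted concentration of half-maximal effect; plate controls were DMSO cells for no effect and cell-free wells for full effect; nearly all actives have a fitted effect of over 45% in size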
IP6K1 inhibitor: IP6K1 kinase inhibition; Q92551; IP6K1 kinase, ADP-Glo luminescence, 2 h; stronger effect = lower value; activity change, % (series mostly up to about 58 µM); 140,000 tested, 0.81% active; AID 1645851; in the data active = activity change below about -25%; note: % is set by controls: 0 for no effect and ±100 for the full control effect
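ADP-Glo luminescence measures ADP made by human IP6K1 during a 2 h RT reaction with ATP/IP6 (mix at 1.3 mM/130 uM); top library doses 57.5 and 19.1 uM final.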
Starred values were filed as active, the others as inactive; i = inactive; ? = inconclusive; / = no result shown; [ ] = another dose, or the depositor's remark. Unless noted, calls come from the whole dose curve; as a rule, active = well fitted curve in the direction sought with a large enough effect; inconclusive = small, poorly fitted or top-dose-only effect, or another doubt; inactive = no such curve, though single readings can be large; an effect the other way counts as inactive or inconclusive.

SMILES | KDM5B inh | SNCA viab count | SNCA expr inhib | IP6K1 inhibitor
Cc1cccc(N2C(=O)CSC23CCN(C(=O)C2CC2)CC3)c1 | 25.1µM* | 8.4% | -22.4% | 2.2
COc1cc(F)ccc1-c1cc(C(=O)NCc2ccnc(N)c2)c2c(c1)ncn2C | 35.5µM* | -15.0%[87.6 µM] | 0.3%[87.6 µM] | -0.5
O=C1NC2(CCCN([S+](=O)([O-])c3ccsc3)C2)COc2ccccc21 (configuration not stated) | 31.6µM* | -15.6% | -11.6% | 17.0
COc1ccccc1NC(=O)C1=C(C)Nc2nc(SC)nn2C1c1ccccc1OC (configuration not stated) | i | / | / | /
CC1(COc2cccnc2)COc2ccc(C(=O)Nc3cccc(Cl)c3)cc2N1 (configuration not stated) | 14.1µM* | ? | ? | -2.2
COCC(=O)NC[C@H]1CCN(Cc2ccc(C#N)cc2)C[C@H]1N(C)C | 17.8µM* | -6.6%[12.5 µM] | 37.9% | 11.8
CCOc1ccc(-c2cc3c(=O)n(CCNC(=O)Cc4cccs4)ccn3n2)cc1 | 31.6µM* | -13.2% | 30.1% | -8.7
CCOc1ccccc1-c1noc(-c2nnn3c2COC(c2cccc(OC)c2)C3)n1 (configuration not stated) | i | 7.5% | -7.6% | 1.0
CCC(C)C(=O)N1CCC2(CC1)NCCc1c2[nH]c2ccc(OC)cc12 (configuration not stated) | 31.6µM* | 8.7%[12.5 µM] | 27.4% | -4.0
C1=C(CCNc2ncncc2-c2nc(-c3ccccc3)no2)CCCC1 | 28.2µM* | 6.0% | 16.6% | -6.3
O=C(NCc1cccnc1)c1nc(-c2cc(Cl)cc(Cl)c2)c2ccccn12 | i | 13.2% | 1.6% | -8.4
COc1cccc(CC2(CO)CCCN(c3ccc(-c4nccn4C)nn3)C2)c1 (configuration not stated) | 20µM* | ? | -12.9% | 5.4
COc1ccc(-c2nc(C(=O)NCc3cccnc3)n3ccccc23)cc1 | 28.2µM* | -8.6% | 2.9% | 3.5
Cc1ccc(C(=O)CCc2nc(C3CC(=O)N(C4CCCCC4)C3)no2)cc1 (configuration not stated) | i | -7.3% | -24.8% | -1.6
O=C(NCc1cnc2c(c1)CCC2)C1NCCc2[nH]cnc21 (configuration not stated) | ? | 19.7% | 15.0% | 17.1
COCC(=O)NC[C@@H]1C=C(C)[C@H](CC(=O)N2CCN(c3ccccn3)CC2)C[C@H]1C(C)C | 31.6µM* | -9.4% | -9.9% | 13.4
O=C(NCc1ccc(F)cc1)c1nc(-c2cccc(C(F)(F)F)c2)c2ccccn12 | i | 12.8% | -4.8% | 15.0
CC(C)COC(=O)c1nn(-c2ccccc2)c(=O)c2ccccc12 | i | / | / | /
COCCN(C)C(=O)c1ccc2c(c1)NC(C)(CCCCc1ccccc1)CO2 (configuration not stated) | i | -0.3%[87.6 µM] | -26.3%[87.6 µM] | -0.6
CNC(=O)c1cnn2c1CN(C(=O)c1ccccc1)CC2 | i | -3.0%[87.6 µM] | -8.4%[87.6 µM] | 8.2
O=c1cc2c(nn1Cc1ccc(OC(F)(F)F)cc1)CCCCC2 | i | 1.3% | 26.5% | 8.4
Cc1nn2c(c1-c1ccccc1-c1ccccc1)N(Cc1ccc(O)cc1)CCC2 | 28.2µM* | ? | ? | 5.9
COC(=O)c1oc(CN2CC(C)OC(C)C2)cc1C (configuration not stated) | i | / | / | /
COCCN1C(=O)c2cccn2CC1CNC(=O)Cc1cccc(F)c1 (configuration not stated) | i | 3.0% | -11.1% | 11.6
O=C(CSc1nc2ccccc2o1)OCC(=O)N1CCCC1 | i | / | / | /
SMILES | KDM5B inh | SNCA viab count | SNCA expr inhib | IP6K1 inhibitor
Cc1nc(CC2CCN(c3nccc(-c4cccnc4)n3)CC2)no1 | 22.4µM* | -2.8% | 0.7% | -6.9
CC1(CCCCc2ccccc2)COc2ccc(C(=O)NCCc3cnc[nH]3)cc2N1 (configuration not stated) | 31.6µM* | 15.9%[87.6 µM] | -22.2%[87.6 µM] | -3.6
CN(C)C(=O)c1nc(C(C)(C)C)c2ccccn12 | 112µM* | 5.4%[87.6 µM] | -16.5%[87.6 µM] | -7.4
COCc1nc2nc(-c3ccccc3)c(-c3ccc([S+](C)(=O)[O-])cc3)cc2n1C | 35.5µM* | 4.8%[87.6 µM] | -3.2%[87.6 µM] | 8.8
COc1cccc(NC(=O)c2cnc3c(c2)N(Cc2ccccc2)CCC3)c1 | 31.6µM* | -11.7%[87.6 µM] | -12.3%[87.6 µM] | -7.1
CS(=O)(=O)N1C[C@H]2CCN(C(=O)c3cccc4[nH]ccc34)C[C@H]21 | 17.8µM* | 0.8%[12.5 µM] | -0.5% | 4.7
Cc1noc(C)c1[S+](=O)([O-])N1CCC2CC(=O)NCCC2C1 (configuration not stated) | i | 2.0% | 6.4% | -7.3
COCCNc1nccc(C2(c3ccccc3Cl)CCNCC2)n1 | 22.4µM* | -23.5% | 11.3% | 5.0
O=C(OCc1ccc(Cl)c(Cl)c1)c1ccccc1Oc1ccccc1 | i | / | / | /
